Assay outcomes as filed in PubChem BioAssay.
In the library only some 11% were active in any assay of this set; here they are far more common.
hNpr1 antagonist = Natriuretic polypeptide receptor (hNpr1) antagonism - Primary qHTS. Atrial natriuretic peptide receptor 1 (Homo sapiens), P16066. HEK293 hNpr1 GloSensor cGMP, ANP-stimulated luminescence. Potency, µM (top dose mostly 46.3 µM), inactives show at the top dose activity change, negative = inhibition, actives largely listed as inhibitors. hit rate 1.6% among 76,000. AID 1347048, 2019; note: % is set by controls: 0 for no effect and ±100 for the full control effect; nearly all actives have a fitted effect of over 60% in size
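Compound pre-incubated 30 min at room temperature on GloSensor-loaded HEK293 cells stably carrying hNpr1 and the pGS-40F cGMP biosensor. Stimulation uses hNppA at 0.1 nM final; luminescence is taken at baseline and 20 min post-agonist.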
FLuc inh = Firefly luciferase inhibition profiling of diverse chemical library using quantitative high-throughput screening; Luciferin 4-monooxygenase (Photinus pyralis), P08659; purified P. pyralis luciferase, luminescence, biochemical; Potency, µM (titrated, usually from 115 µM), most hits filed as inhibitors; hit rate 2.5% among 76,000; AID 1347043, 2019; active = well fitted curve in the direction sought with a large enough effect; inconclusive = small, poorly fitted or top-dose-only effect, or another doubt; inactive = no such curve, though single readings can be large; an effect the other way counts as inactive or inconclusive; note: % is set by controls: 0 for no effect and ±100 for the full control effect; nearly all actives have a fitted effect of over 65% in size
Target sequence (P08659 whole entry, looked up): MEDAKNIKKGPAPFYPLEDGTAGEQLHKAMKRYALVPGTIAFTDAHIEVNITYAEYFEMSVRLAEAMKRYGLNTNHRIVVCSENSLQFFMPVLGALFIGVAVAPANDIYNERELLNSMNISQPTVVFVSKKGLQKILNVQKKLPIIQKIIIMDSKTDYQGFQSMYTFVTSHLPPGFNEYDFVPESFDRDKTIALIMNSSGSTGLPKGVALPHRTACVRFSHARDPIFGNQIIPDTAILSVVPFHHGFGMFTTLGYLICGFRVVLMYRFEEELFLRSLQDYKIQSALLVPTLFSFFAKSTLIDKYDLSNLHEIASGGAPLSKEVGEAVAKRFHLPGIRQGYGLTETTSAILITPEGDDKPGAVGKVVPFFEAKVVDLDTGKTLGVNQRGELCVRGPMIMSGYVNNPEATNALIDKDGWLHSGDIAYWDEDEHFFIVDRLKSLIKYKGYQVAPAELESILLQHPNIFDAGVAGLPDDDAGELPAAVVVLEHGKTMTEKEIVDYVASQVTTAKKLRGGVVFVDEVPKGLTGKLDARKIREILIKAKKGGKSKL
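Luminescence read by CCD imager after adding enzyme (10nM final) to wells holding compound, titrated in qHTS. Substrates 10uM each D-luciferin and ATP; buffer 50mM Tris acetate pH 7.5, 10mM Mg acetate, Tween-20, BSA.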
HEK cytotox = Cytotoxic Profiling in HEK 293 Cell Line of Diverse Libraries Using Quantitative High-Throughput Screening; HEK 293 viability, ATP luminescence (CellTiter-Glo), 48-72 h; Potency, µM (top dose mostly 115 µM), without a hit: at the top dose activity change, negative = cytotoxicity, usual class: inhibitors; hit rate 6.6% among 94,000; AID 1345083, 2018; active = well fitted curve in the direction sought with a large enough effect; inconclusive = small, poorly fitted or top-dose-only effect, or another doubt; inactive = no such curve, though single readings can be large; an effect the other way counts as inactive or inconclusive; note: % is set by controls: 0 for no effect and ±100 for the full control effect; nearly all actives have a fitted effect of over 60% in size
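Viability of HEK 293 cells, plated at 250 cells/well, was judged by cellular ATP after compound treatment for 48 or 72 hr. Luminescence was imaged 10 min after CellTiter-Glo addition at room temperature.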
3T3 cytotox = Cytotoxic Profiling in NIH 3T3 Cell Line of Diverse Libraries Using Quantitative High-Throughput Screening; NIH 3T3 viability, CellTiter-Glo ATP luminescence, 48-72 h; Potency, µM (titrated, usually from 96.7 µM), for inactives: at the highest dose activity change, negative = cytotoxicity, most hits filed as inhibitors; hit rate 4.3% among 94,000; AID 1345082, 2018; active = well fitted curve in the direction sought with a large enough effect; inconclusive = small, poorly fitted or top-dose-only effect, or another doubt; inactive = no such curve, though single readings can be large; an effect the other way counts as inactive or inconclusive; note: % is set by controls: 0 for no effect and ±100 for the full control effect; nearly all actives have a fitted effect of over 55% in size
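ATP-dependent luminescence (CellTiter-Glo) served as the viability signal for NIH 3T3 cells treated with compound for 48 or 72 hr at 37 °C.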
Npr1 antag conf = Natriuretic polypeptide receptor (hNpr1) antagonism - Confirmation. shares compounds with hNpr1 antagonist. HEK293 hNpr1 cGMP GloSensor luminescence, ANP-stimulated. Potency, µM (series often up to 57.6 µM), for the others: at the top dose activity change, negative = inhibition, most hits filed as inhibitors. hit rate 76% among 1,400; note: nearly all actives have a fitted effect of over 70% in size
Npr2 selectivity = Natriuretic polypeptide receptor (hNpr2) antagonism - Subtype selectivity assay; shares compounds with hNpr1 antagonist; HEK293 hNpr2 GloSensor cGMP luminescence, CNP-stimulated; Potency, µM (doses to about 57.6 µM), for inactives: at the top dose activity change, negative = inhibition, actives largely listed as inhibitors; hit rate 67% among 1,400; AID 1347046, 2019; note: nearly all actives have a fitted effect of over 70% in size
FLuc counter = Natriuretic polypeptide receptor (hNpr1) antagonism - Confirmation firefly luciferase (FLuc) inhibition counterscreen; Potency, µM (titrated, usually from 57.6 µM), for inactives: at the top dose activity change, negative = inhibition, actives largely listed as inhibitors; AID 1347047, 2019; hit rate 0.7% among 1,400; shares compounds with hNpr1 antagonist; purified FLuc enzyme, luminescence, Km substrate; active = well fitted curve in the direction sought with a large enough effect; inconclusive = small, poorly fitted or top-dose-only effect, or another doubt; inactive = no such curve, though single readings can be large; an effect the other way counts as inactive or inconclusive; note: series mostly up to about 58 µM; 0% is about no effect
GloSensor ctrl = Natriuretic polypeptide receptor (hNpr1) antagonism - Counterscreen GloSensor control cell line; shares compounds with hNpr1 antagonist; HEK293 GloSensor cGMP, SNP-stimulated, luminescence; Potency, µM (highest dose often 57.6 µM), for the others: at the highest dose activity change, negative = inhibition, hits mostly inhibitors; hit rate 69% among 1,400; AID 1347051, 2019; note: % is set by controls: 0 for no effect and ±100 for the full control effect; nearly all actives have a fitted effect of over 70% in size
Active calls of the source: *; [ ] = dose if it differs, or a comment. Unless noted, calls come from the whole dose curve. Potency is the fitted concentration of half-maximal effect.

`O=C(c1nnc(CNc2ccccc2)n1-c1ccccc1)N1CCC[C@@H]1C(c1ccccc1)c1ccccc1` gave hNpr1 antagonist -30%, FLuc inh inactive, HEK cytotox inconclusive and 3T3 cytotox inconclusive.
For NCc1cccc(-c2cccs2)c1 the results were HEK cytotox -9%[172 µM] and 3T3 cytotox inconclusive.
For Cc1cc(C)n(CC(=O)N[C@@H]2CN(Cc3ccccc3)C[C@H]2CN(C)C)c(=O)n1 the results were hNpr1 antagonist 11µM*, FLuc inh inactive, HEK cytotox 3%, 3T3 cytotox inactive, Npr1 antag conf -16%, Npr2 selectivity -12%, FLuc counter 0% and GloSensor ctrl 14%.
`COc1cc(F)cc(-c2ncc3c(n2)OCCN(Cc2ccc(F)cc2F)C3=O)c1` gave hNpr1 antagonist inconclusive, FLuc inh inactive, HEK cytotox inconclusive and 3T3 cytotox inconclusive.
`Cc1noc(C)c1S(=O)(=O)N1CCC2(C1)C(=O)N(c1ccccc1)c1ccccc12` (stereo not given) gave HEK cytotox inconclusive and 3T3 cytotox -17%.
Screening COCC1CN(C(C)=O)CC12CCN(C(=O)Cc1cccc(F)c1)CC2 (stereo not given) returned hNpr1 antagonist 11%, FLuc inh inactive, HEK cytotox inactive and 3T3 cytotox inactive.
Cc1ccc([S+](=O)([O-])N2CCC(c3nn(-c4ccc(F)cc4)c(=O)[nH]3)CC2)cc1 was read as hNpr1 antagonist -13%, FLuc inh inactive, HEK cytotox inconclusive and 3T3 cytotox -24%.
Screening COc1ccc(CN2C=C(C(=O)OCc3nc(C4CC4)no3)C(C)=NS2(=O)=O)cc1 returned hNpr1 antagonist -27%, FLuc inh inactive, HEK cytotox inconclusive and 3T3 cytotox inconclusive.
Screening CNC(=O)c1cc(C2CC2)nc2onc(C3CCN([S+](=O)([O-])c4ccccc4)C3)c12 (stereo not given) returned HEK cytotox inconclusive and 3T3 cytotox -19%.
Screening O=C(c1ccco1)N1CC(Oc2cccc(-c3nc(-c4ccccc4)no3)c2)C1 returned hNpr1 antagonist -1%, FLuc inh inconclusive, HEK cytotox inconclusive and 3T3 cytotox inconclusive.
`CC(C)c1cccc(NC(=O)C2CCN(C(=O)c3ncn4c3COC(c3ccc(F)cc3)C4)CC2)c1` (stereo not given) gave hNpr1 antagonist 11µM*, FLuc inh inactive, HEK cytotox inconclusive, 3T3 cytotox -16%, Npr1 antag conf inconclusive, Npr2 selectivity inconclusive, FLuc counter -3% and GloSensor ctrl inconclusive.
CC1=NS(=O)(=O)N(C)C=C1C(=O)OCc1nc(C2CCCCC2)no1 was read as hNpr1 antagonist 13µM*, FLuc inh inactive, HEK cytotox -25%, 3T3 cytotox inconclusive, Npr1 antag conf 22µM*, Npr2 selectivity inconclusive, FLuc counter -8% and GloSensor ctrl 17µM*.
Screening CC(=O)Oc1ccccc1C(=O)Nc1ccc2c(c1)CN(CCc1ccc(F)cc1)C(=O)C(C)O2 (stereo not given) returned hNpr1 antagonist 16µM*, FLuc inh inactive, HEK cytotox inconclusive, 3T3 cytotox 25µM*, Npr1 antag conf 24µM*, Npr2 selectivity 24µM*, FLuc counter -7% and GloSensor ctrl 24µM*.
`C[S+](=O)([O-])NCCn1ccc2cc(OC3CCN(c4ncc(F)cn4)CC3)cnc21` gave hNpr1 antagonist 22µM*, FLuc inh inactive, HEK cytotox inconclusive, 3T3 cytotox inconclusive, Npr1 antag conf 20µM*, Npr2 selectivity 28µM*, FLuc counter -1%[86.2 µM] and GloSensor ctrl 22µM*.
Screening CN1C[C@@H](NC(=O)Nc2cccc(C#N)c2)C[C@H]1c1nc(-c2ccc(Cl)cc2)no1 returned hNpr1 antagonist 25µM*, FLuc inh inactive, HEK cytotox inconclusive, 3T3 cytotox 40µM*, Npr1 antag conf 16µM*, Npr2 selectivity 25µM*, FLuc counter 3%[86.2 µM] and GloSensor ctrl 18µM*.
For Cc1ccccc1CN1CC[C@@H]2OCC(=O)N(C(C)C)[C@H]2CC1 the results were hNpr1 antagonist 7.9µM*, FLuc inh inactive, HEK cytotox inconclusive, 3T3 cytotox -24%[138 µM], Npr1 antag conf 7.9µM*, Npr2 selectivity 13µM*, FLuc counter 3%[86.2 µM] and GloSensor ctrl 6.3µM*.
For COc1ccc(CC(=O)NC2CCN(c3cc(-c4ccc(Cl)cc4)[nH]n3)CC2)cc1OC the results were hNpr1 antagonist 18µM*, FLuc inh inactive, HEK cytotox 40µM*, 3T3 cytotox inconclusive, Npr1 antag conf 24µM*, Npr2 selectivity 22µM*, FLuc counter -1% and GloSensor ctrl 24µM*.
CCOc1ccc(CN2C[C@@H](CO)[C@H](c3ccncc3)C2)cc1 was read as hNpr1 antagonist -20%, FLuc inh inactive, HEK cytotox inconclusive and 3T3 cytotox -23%.
Screening O=C(NC1C[C@H]2CC[C@@H](C1)N2C(=O)C1CCCCC1)c1ccc(F)cc1 (stereo not given in full) returned HEK cytotox 3% and 3T3 cytotox -34%.
